Assay results published in the supplement of paper PMC11732987, “Enantioselective OTUD7B fragment discovery through chemoproteomics screening and high-throughput optimisation” (Communications Chemistry, 2025).

What was measured:
Experiment in all cases: log2 ratio of Biotin-Ahx-Ub-VS probe labelling (fragment/DMSO); higher = less target engagement (more negative = stronger competition), active = hit call of the paper (q ≤ 0.05, log2 ratio ≤ -1)
Conditions in all cases: compound concentration: 200 uM; treatment time: 3 h
USP34 = USP34 (UniProt Q70CQ2)
Sequence of USP34 (Q70CQ2 whole entry, the tested form may be a part): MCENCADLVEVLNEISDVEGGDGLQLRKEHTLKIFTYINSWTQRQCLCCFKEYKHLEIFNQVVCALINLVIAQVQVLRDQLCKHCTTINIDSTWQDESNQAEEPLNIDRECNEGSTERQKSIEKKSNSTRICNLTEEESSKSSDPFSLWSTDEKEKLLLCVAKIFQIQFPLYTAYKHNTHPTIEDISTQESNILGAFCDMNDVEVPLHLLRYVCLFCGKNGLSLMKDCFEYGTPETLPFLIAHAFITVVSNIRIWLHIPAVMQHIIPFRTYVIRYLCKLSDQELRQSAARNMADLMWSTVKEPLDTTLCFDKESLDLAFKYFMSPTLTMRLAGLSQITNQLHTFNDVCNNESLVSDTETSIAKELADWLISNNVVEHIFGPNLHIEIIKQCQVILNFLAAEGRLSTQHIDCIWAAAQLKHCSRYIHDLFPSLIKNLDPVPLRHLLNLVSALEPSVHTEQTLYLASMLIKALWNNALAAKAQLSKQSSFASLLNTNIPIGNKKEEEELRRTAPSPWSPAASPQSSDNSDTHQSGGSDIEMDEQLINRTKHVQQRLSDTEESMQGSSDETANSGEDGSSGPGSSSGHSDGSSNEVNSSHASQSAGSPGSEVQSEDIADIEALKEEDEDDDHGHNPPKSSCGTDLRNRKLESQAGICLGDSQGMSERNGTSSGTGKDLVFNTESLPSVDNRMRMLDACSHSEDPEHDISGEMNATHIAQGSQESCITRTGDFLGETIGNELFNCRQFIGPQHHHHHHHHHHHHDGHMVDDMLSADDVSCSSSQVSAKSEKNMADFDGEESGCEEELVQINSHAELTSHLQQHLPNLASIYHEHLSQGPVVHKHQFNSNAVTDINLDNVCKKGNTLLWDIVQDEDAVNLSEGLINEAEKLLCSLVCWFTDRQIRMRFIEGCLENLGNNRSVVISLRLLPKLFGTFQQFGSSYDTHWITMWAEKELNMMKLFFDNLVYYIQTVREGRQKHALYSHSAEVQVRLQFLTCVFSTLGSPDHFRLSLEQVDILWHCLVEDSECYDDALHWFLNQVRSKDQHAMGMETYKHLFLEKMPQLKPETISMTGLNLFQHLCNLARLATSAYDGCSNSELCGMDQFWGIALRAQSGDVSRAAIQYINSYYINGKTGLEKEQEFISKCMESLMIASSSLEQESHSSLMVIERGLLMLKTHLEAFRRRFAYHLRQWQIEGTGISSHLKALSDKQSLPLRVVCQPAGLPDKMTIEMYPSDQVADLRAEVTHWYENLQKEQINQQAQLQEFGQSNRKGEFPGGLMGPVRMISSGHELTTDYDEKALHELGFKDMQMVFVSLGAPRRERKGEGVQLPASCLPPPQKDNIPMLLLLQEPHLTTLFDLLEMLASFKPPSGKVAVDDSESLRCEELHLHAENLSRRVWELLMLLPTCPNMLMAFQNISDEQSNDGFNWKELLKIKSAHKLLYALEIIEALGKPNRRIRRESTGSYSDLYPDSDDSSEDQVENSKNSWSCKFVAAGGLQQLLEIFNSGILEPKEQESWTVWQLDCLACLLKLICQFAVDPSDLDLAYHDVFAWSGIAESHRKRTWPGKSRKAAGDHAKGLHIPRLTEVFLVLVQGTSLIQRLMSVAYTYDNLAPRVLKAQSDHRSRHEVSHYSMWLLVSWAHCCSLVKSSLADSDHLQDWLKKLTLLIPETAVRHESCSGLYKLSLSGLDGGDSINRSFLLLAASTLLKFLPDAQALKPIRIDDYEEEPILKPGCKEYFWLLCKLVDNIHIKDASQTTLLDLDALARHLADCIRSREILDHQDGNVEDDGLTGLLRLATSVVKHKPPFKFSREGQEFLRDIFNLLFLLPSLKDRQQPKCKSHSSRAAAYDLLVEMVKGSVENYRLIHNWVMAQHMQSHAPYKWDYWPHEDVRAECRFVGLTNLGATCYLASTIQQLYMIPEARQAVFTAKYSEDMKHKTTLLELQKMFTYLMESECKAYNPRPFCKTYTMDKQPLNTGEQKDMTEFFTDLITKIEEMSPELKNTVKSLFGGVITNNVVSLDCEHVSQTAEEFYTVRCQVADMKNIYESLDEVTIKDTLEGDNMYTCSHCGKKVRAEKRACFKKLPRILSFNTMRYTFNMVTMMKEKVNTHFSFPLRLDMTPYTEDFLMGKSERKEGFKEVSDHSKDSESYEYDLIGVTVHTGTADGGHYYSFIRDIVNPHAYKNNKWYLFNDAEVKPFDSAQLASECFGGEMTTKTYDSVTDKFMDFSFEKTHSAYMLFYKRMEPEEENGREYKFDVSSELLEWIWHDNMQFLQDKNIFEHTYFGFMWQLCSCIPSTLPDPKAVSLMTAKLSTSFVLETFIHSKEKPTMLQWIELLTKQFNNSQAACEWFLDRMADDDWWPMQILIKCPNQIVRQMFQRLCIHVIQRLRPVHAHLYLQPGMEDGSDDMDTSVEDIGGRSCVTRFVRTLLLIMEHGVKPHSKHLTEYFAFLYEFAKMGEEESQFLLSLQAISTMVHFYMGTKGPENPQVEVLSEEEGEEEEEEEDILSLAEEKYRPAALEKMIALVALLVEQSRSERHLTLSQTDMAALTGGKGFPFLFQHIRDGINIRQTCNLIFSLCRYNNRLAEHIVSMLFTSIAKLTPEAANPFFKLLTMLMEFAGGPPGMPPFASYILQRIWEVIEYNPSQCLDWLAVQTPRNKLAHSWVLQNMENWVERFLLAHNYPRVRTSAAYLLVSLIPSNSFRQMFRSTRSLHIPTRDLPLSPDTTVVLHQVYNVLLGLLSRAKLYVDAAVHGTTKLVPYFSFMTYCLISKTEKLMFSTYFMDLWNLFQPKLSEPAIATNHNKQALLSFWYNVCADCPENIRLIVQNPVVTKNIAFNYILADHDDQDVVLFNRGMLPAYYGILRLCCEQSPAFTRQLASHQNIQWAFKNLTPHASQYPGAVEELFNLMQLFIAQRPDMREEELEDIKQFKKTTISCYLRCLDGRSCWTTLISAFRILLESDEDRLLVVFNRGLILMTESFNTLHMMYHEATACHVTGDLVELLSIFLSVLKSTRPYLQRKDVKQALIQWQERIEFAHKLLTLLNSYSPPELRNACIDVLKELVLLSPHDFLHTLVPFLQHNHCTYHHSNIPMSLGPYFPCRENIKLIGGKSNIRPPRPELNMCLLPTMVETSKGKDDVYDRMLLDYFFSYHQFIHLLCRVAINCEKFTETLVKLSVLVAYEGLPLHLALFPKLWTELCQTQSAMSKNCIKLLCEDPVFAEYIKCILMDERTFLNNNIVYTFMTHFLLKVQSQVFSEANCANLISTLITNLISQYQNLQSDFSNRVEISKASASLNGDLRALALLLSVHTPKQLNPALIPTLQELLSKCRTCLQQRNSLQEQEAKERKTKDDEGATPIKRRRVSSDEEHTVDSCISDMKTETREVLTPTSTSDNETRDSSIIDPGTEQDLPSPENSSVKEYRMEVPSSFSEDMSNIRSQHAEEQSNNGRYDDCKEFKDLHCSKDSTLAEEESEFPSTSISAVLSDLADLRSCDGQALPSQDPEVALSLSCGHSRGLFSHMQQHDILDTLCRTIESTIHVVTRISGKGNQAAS
Summary of the method: (§1)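 Triplicate samples of HEK293T lysate, 495 µg each, received fragment at 200 µM or vehicle for 3 h, followed by Biotin-Ahx-Ub-VS (0.5 µM final) for 1 h. After NeutrAvidin enrichment of labelled DUBs and LysC/trypsin digestion, peptides were run by diaPASEF LC-MS/MS. The values are average log2 fragment/vehicle ratios from global-median-normalised Spectronaut label-free quantities, tested by unpaired t-test on proteins having ≥2 unique peptides.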

USP36 = molecular target: T1, USP36 (UniProt Q9P275)
T1 sequence (whole entry): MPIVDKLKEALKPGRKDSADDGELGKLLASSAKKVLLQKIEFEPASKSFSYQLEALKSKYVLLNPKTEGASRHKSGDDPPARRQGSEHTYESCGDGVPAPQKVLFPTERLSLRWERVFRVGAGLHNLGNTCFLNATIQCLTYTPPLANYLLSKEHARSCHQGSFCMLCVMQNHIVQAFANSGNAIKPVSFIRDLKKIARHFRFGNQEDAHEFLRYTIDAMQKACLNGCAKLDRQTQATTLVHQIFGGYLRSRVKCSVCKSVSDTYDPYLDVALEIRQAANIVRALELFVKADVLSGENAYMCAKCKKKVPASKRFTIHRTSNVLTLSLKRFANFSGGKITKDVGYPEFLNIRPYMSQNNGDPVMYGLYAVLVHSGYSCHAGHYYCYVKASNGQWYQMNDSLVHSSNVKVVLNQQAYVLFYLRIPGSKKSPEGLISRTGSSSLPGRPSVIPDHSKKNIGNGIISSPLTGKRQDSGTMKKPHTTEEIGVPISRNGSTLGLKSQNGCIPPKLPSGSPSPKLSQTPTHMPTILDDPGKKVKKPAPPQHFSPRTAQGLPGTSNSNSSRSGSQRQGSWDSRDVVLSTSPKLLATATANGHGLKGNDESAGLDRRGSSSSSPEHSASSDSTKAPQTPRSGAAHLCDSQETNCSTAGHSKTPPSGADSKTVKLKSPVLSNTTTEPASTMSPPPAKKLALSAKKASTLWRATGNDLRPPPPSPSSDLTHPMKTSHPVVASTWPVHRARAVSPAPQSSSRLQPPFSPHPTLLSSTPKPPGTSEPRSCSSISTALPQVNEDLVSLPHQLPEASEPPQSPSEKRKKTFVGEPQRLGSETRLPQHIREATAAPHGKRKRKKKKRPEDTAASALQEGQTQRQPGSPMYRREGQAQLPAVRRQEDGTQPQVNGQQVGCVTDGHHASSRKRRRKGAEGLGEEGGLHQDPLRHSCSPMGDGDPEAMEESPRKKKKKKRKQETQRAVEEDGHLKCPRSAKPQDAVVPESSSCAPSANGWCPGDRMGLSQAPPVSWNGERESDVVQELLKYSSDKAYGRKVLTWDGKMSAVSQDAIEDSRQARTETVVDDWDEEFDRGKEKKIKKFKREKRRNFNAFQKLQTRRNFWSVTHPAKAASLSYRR
Summary of the method: as §1

USP38 = molecular target: T2, USP38 (UniProt Q8NB14)
T2 sequence (whole entry): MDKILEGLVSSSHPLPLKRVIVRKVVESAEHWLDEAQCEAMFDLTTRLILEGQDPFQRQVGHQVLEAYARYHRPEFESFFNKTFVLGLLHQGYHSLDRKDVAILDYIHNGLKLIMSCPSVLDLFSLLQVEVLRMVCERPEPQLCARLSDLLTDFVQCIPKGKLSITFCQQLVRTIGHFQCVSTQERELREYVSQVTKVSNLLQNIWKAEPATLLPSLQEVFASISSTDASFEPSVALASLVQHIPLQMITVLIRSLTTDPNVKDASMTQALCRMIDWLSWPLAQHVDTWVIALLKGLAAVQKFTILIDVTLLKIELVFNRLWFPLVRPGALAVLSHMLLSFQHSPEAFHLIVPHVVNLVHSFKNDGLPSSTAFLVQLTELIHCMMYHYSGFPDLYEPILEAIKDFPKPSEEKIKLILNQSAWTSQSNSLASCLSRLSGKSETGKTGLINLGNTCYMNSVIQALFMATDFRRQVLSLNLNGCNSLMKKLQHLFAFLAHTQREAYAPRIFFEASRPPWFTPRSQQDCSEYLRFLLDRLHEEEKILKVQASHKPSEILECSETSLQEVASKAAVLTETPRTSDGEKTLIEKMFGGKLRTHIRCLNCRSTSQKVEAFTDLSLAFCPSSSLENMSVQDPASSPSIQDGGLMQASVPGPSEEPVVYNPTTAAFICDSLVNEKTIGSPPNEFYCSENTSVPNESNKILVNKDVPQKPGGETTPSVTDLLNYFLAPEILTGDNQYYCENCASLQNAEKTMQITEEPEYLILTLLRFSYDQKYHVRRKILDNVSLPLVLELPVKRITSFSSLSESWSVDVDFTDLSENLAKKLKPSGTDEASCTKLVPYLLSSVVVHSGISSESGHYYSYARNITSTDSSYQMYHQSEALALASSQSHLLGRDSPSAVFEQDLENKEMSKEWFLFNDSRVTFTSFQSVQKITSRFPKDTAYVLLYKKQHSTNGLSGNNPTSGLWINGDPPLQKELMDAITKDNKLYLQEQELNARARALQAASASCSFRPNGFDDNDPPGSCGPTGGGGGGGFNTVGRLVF
Summary of the method: as §1

USP39 = molecular target: T3, USP39 (UniProt Q53GS9)
T3 sequence (whole entry): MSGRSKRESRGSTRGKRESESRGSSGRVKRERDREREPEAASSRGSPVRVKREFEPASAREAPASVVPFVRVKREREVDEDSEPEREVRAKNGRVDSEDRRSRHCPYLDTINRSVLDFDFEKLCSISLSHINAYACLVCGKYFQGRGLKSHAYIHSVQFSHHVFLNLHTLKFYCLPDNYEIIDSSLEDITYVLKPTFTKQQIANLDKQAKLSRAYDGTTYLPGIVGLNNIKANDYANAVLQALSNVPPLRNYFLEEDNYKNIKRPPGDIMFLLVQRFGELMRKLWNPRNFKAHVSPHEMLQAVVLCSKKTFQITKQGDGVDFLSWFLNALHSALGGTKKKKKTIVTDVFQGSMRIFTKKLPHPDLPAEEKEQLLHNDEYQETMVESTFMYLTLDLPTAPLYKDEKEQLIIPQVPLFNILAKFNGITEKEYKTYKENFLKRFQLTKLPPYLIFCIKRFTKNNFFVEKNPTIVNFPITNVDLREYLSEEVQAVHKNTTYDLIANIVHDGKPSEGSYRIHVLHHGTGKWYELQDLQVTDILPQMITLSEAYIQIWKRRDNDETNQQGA
Summary of the method: as §1

USP4 = molecular target: T4, USP4 (UniProt Q13107)
T4 sequence (whole entry): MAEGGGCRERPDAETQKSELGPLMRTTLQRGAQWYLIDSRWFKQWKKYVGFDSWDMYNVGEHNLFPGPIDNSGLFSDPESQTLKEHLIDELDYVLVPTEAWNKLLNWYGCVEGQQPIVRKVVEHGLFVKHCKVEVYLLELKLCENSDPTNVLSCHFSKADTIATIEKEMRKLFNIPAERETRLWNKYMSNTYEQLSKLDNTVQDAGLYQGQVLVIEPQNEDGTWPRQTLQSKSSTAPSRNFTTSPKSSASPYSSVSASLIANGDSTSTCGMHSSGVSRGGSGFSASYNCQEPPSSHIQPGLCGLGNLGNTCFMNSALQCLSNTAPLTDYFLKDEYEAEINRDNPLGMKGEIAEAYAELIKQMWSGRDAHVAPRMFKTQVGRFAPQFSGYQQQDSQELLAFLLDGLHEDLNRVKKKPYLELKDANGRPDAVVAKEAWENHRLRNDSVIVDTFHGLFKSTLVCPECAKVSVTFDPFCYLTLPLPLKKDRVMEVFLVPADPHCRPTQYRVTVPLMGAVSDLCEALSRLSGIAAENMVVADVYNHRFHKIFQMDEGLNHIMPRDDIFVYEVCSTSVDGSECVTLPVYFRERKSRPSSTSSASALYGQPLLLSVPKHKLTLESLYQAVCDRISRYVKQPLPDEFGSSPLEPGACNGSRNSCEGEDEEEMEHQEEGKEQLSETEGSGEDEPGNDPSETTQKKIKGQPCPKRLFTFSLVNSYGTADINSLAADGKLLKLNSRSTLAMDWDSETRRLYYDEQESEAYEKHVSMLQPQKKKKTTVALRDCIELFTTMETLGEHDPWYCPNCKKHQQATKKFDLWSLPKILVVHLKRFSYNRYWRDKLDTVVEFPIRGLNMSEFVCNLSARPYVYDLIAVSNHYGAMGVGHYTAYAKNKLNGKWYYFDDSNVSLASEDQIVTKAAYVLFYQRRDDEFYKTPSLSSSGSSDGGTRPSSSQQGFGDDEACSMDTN
Summary of the method: as §1

Measured: log2 ratio of Biotin-Ahx-Ub-VS probe labelling

Cc1ccc(C)c(Oc2ccc(CNC(=O)CCl)cn2)c1.Cl
inactive: USP34 -0.224 | USP36 -0.158 | USP38 -0.222 | USP39 0.00552 | USP4 -0.39
